This is part of a sample that, as a whole, favours compounds with a hit. Of some 83,000 tested, about 20% had one in any assay.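 48-hour exposure, single concentration, 96-well plates; percent growth endpoint where 0 means no net growth. Active: below 10.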 Calls of active or inactive are those of the source.

Results on 26 molecules are retold here after PubChem BioAssay (NCI).

This experiment deals with HL-60(TB) leukemia. Nature of the experiment: NCI-60 one-dose screen, 48 h (100 = growth as untreated, 0 = no growth, -100 = all killed). Conditions: 10 µM unless noted.
Regarding `CC(C)(C)c1ccc(Cn2c(-c3nonc3N)nc3ccccc32)cc1`, the growth is 51.4% (inactive).

Regarding `NS(=O)(=O)c1ccc(CCn2c(SCC(=O)c3ccc(Cl)cc3)nc3ccccc3c2=O)cc1`, the growth was 95.5% (inactive).

Turning to `Cc1cc(=O)c2cc3nc(-c4cccnc4)oc3c(Br)c2o1`, the growth is 84.9% (inactive).

For `COC(=O)[C@H](Cc1cn(C)cn1)NC(=O)[C@H](Cc1ccccc1)NC(=O)Nc1cc(C(F)(F)F)cc(C(F)(F)F)c1`, the growth is -67.9% [100 µM] (active).

With `CC1CN(/N=C/c2ccc([N+](=O)[O-])o2)C(=N)O1` (stereo unspecified), the growth was 99.8% (inactive).

Take `CS(=O)(=O)Nc1ccc(Nc2c3ccccc3nc3cc(Cl)ccc23)cc1`: the growth was -1.97% (active).

As for `CSc1nc(NCCO)c(C#N)c(-c2cccc([N+](=O)[O-])c2)n1`, the growth was 104% (inactive).

Regarding `Cc1[nH]c(/C=C2\C(=O)Nc3ccc(F)cc32)c(C)c1C(=O)NC[C@H](O)CN1CCOCC1`, the growth was 4.41% (active).

With `O=C1C2CC3C(CC2C(=O)[N]1[Sn]([c]1ccccc1)([c]1ccccc1)[c]1ccccc1)C1(Cl)C(Cl)=C(Cl)C3(Cl)C1(Cl)Cl` (stereo unspecified), the growth is -58% (active).

For the molecule `CC(C)(C)OC(=O)CN1CCc2c(sc3ncnc(N/N=C/c4cccc5ccccc45)c23)C1`, the growth is -9.67% (active).

On to `Clc1cc(Cl)c2nc(-c3ccc(-c4ccc(/C=N/NC5=NCCN5)cc4)s3)cn2c1`, for which the growth is 98.4% (inactive).

Regarding `Cc1cccc(Cc2cnc(NC(=O)CCc3ccc(C)o3)s2)c1`, the growth is -41.5% (active).

For the molecule `COc1cc(-c2nn(-c3cccc(NC(=O)c4ccc(N5CCOCC5)c(C(F)(F)F)c4)c3)cc2-c2ccncc2)ccc1Cl`, the growth is -8.08% (active).

On to `O=C1NCCN1/N=C/c1c(Cl)n(Cc2ccc(Cl)cc2)c2ccccc12`, for which the growth was 74.4% (inactive).

Turning to `CNC(=O)c1cc(Oc2cccc3nc(Nc4ccc(Cl)c(F)c4)ccc23)ccn1`, the growth was 95% (inactive).

On to `O=C(O)c1cccc2c1Cc1cc([N+](=O)[O-])ccc1-2`, for which the growth is 120% (inactive).

As to `O=c1c2cc(Cl)ccc2oc2ccc(OCCCCCN3CCCCCC3)cc12`, the growth is 54.2% (inactive).

With `CCNc1ccc(-c2nc3ccccc3n3cccc23)cc1`, the growth is 86% (inactive).

Regarding `CCOc1nc(-c2ccccc2)cc2c(O)c(C(=O)N/N=C/c3ccc(OC)cc3)[nH]c(=O)c12`, the growth is 65.1% (inactive).

Regarding `Cc1cc(Nc2ccc(OCc3ccccc3)cc2)nc2cc(O)ccc12`, the growth is -44.4% (active).

Turning to `N#Cc1ccc(C2C3=C(CCCC3=O)OC3=C2C(=O)c2ccccc2C3=O)cc1` (stereo unspecified), the growth is -21.4% (active).

As to `Cc1ccc(C2Oc3ccccc3C3CC(c4cccs4)=NN32)cc1` (stereo unspecified), the growth was 97.4% (inactive).

For `CC(C)c1ccc2nc3ccc(C(=O)NCCN4CCN(c5ccccc5)CC4)cn3c(=O)c2c1`, the growth is 74.9% (inactive).

In the case of `COc1cc(NCCCN)c2ncccc2c1`, the growth was 68% (inactive).

For the molecule `Cc1ccc(C(NC(=O)c2ccccc2)c2ccc3cccnc3c2O)cc1` (stereo unspecified), the growth was -21% (active).

In the case of `N#CCNc1ccc(C(=O)O)cc1`, the growth is 99.2% (inactive).
